# Test results as given in PubChem BioAssay.
# Values joined by “and” are separate entries in the source; they are usually repeats but may differ in a detail not shown here. Equal entries are not always repeated.
# Test: JC-1 mitochondrial signal, unstimulated HepG2 cells – cell-based, JC-1 fluorescence, 24 h, 100 nL compound, profiling panel (AID 1167); further: test concentration not given here
# Conditions: HepG2 mitochondrial potential, higher = more signal
row,SMILES,z-score
1,C=C(C)C(=O)OC[C@@H]1CN2[C@@H](CC[C@@H](C)[C@@H]2c2ccc(Br)cc2)C(=O)O1,0.642
2,CCCNC(=O)OC[C@H]1O[C@H](CCON=C(C)CCC(=O)OC[C@H]2O[C@H](C#Cc3ccccc3)C=C[C@@H]2Oc2ccc(C)cc2)C=C[C@@H]1Oc1ccc(OC)cc1,1.38
3,C=C[C@@H](OC)[C@H](O)c1ccc(O)c(F)c1,-0.242 and 0.559
4,COCn1c2ccccc2c2nnc(C(C)=O)nc21,-2.92 and -0.761
5,CC[C@@H]1C(Sc2ccccc2)C(C(=O)O)[C@H](c2ccc(C)cc2)N1S(=O)(=O)c1ccc(C)cc1 (some centres not stated),-0.446 and 0.366
6,C=CCN(C(=O)C(c1cccs1)N(C(=O)/C=C\C(=O)O)c1c(Cl)cccc1CO)c1ccc(OC)cc1 (configuration not stated),0.601 and -1.19
7,CO[C@@H]1COC(=O)[C@H](Cc2ccccc2)NC(=O)CC=C[C@@H](C)[C@H](OC)COC(=O)[C@@H](C)NC(=O)CC=C[C@H]1C,0.999 and -0.15
8,CCOC(=O)[C@@H]1CC=C2CC1C(=O)N1CCC[C@@H]1[C@H]2O[Si](C)(C)C(C)(C)C (some centres not stated),-1.48 and 0.214
9,C[C@@H](c1ccccc1)N1C(=O)[C@H]2[C@H]3[C@H](O)[C@H](O)CC(=O)[C@@H]3CC[C@H]2C1=O,0.921
10,C[C@@H]1CC[C@H]2C(=O)NC[C@@H](O)CN2[C@H]1c1ccc(Br)cc1,-0.606 and 0.493
11,CC(C)[Si]1(C(C)C)OCc2cc(CCCc3cc4c(c(CCc5ccccc5)n3)[Si](C(C)C)(C(C)C)OC4)nc(CCc3ccccc3)c21,-0.508 and -1.19
12,Cc1cc2c(nc1C)CCCN2CC(C)ON=C[C@@H](C)[C@H](OCc1ccccc1)C(C)C (some centres not stated),-0.741
